Experimental data: PubChem BioAssay AID1626 (SRMLSC, 2009)
Among all 220,000 compounds or so, about 2,000 (0.91%) were called active. Another 2% or so got no clear call; they are omitted. Rule as the data show it: inconclusive = inhibition above about 80% without an active follow-up result; inactive = below that; test concentration not stated here. Only a sample is shown. Measured potencies and affinities stand elsewhere.

Assay: M. tuberculosis H37Rv growth inhibitors, H37Rv strain (AID 1626);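 also: bacteria incubated seven days before Alamar blue readout; 0% = bacteria only wells and 100% = bacteria with antibiotic wells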
Details: hits give high values, concentration not given here

Compound	inhibition
NC(=S)Nc1cccc(F)c1	-6.55% (inactive)
Cc1ccc(CNC(=O)Nc2cccc(C)c2)cc1	-0.4% (inactive)
CCC(Sc1ccccn1)C(=O)Nc1nnc(C)s1 (centres undefined)	22% (inactive)
O=C(Nc1ccc2c(c1)OCO2)c1nn(-c2ccccc2)c(=O)c2ccccc12	-10.6% (inactive)
Cc1ccc(Nc2nc(-c3c(C)nc4ncccn34)cs2)cc1	6.26% (inactive)
Cc1nc2ncccn2c1-c1csc(Nc2ccc(O)cc2)n1	1.06% (inactive)
O=C(Nc1cccc(Cl)c1)OCc1cn(-c2ccccc2)nn1	-9.19% (inactive)
Cc1ccc(CN2CCN(/N=C/c3cc(Br)ccc3O)CC2)cc1	2.82% (inactive)
COc1ccc(CCNC(=O)CN(CCc2ccccc2)S(C)(=O)=O)cc1OC	5.24% (inactive)
CCCN(CCC)C(=O)CSc1nc2c(sc(=S)n2-c2ccc(OCC)cc2)c(=O)[nH]1	6.22% (inactive)
O=C(Nc1ccccc1C(=O)NCc1ccccc1)c1ccccc1	-4.15% (inactive)
O=C(O)CCC(=O)Nc1ccccc1C(=O)NCc1ccccc1	-4.2% (inactive)
O=C(NCc1cccc(CNC(=O)c2ccco2)c1)c1ccco1	-1.79% (inactive)
N/C(Cc1ccccc1Sc1ccccc1)=N\O	-3.65% (inactive)
COc1ccc(-c2noc(-c3cccs3)n2)cc1OC	10.1% (inactive)
COc1ccc(-c2csc(-c3cccs3)n2)c(OC)c1	6.31% (inactive)
O=C(CN1C(=O)NC2NC(=O)NC21)NN=C1CCCC1 (centres undefined)	-3.27% (inactive)
Cc1ccccc1N(CC(=O)NCCSCc1ccco1)S(C)(=O)=O	-3.95% (inactive)
O=C(COC(=O)c1ccc(O)cc1)Nc1ccc(N2CCCCC2)cc1	3.59% (inactive)
CC12CCC(C(=O)Nc3ccc4c(c3)OCCO4)(OC1=O)C2(C)C (centres undefined)	-12.4% (inactive)
N#Cc1c(N)c(C(=O)c2ccc(Cl)cc2)n2c1CCC2	-2.62% (inactive)
CC(C)C(=O)Nc1nnc(-c2ccccc2)o1	10.9% (inactive)
CC(NC(=O)c1ccc(Br)s1)c1ccncc1 (centres undefined)	0.09% (inactive)
O=C(Nc1nnc(-c2ccccc2)o1)c1cccc(N2C(=O)CCC2=O)c1	7.39% (inactive)
O=C(Nc1nnc(-c2ccncc2)o1)c1ccccc1	68% (inactive)
O=C(Nc1cccnc1)c1ccc(Br)s1	-8.07% (inactive)

Compound	inhibition
CCCCOC(=O)c1nnc(-c2ccc(Cl)cc2)o1	-12.6% (inactive)
CCCCNC(=O)Nc1nnc(-c2ccccc2)o1	64.8% (inactive)
CC(C)(C)C(=O)Nc1nnc(-c2ccncc2)o1	-0.06% (inactive)
COCCNC(=O)CCC(=O)NNc1nc2ccccc2c2nc(C)nn12	-0.78% (inactive)
CN(C)S(=O)(=O)c1cccc(C(=O)Nc2ccccc2[N+](=O)[O-])c1	-64.1% (inactive)
CC(=O)c1cccc(NC(=O)c2ccc(N(Cc3ccc(C)cc3)S(C)(=O)=O)cc2)c1	1.69% (inactive)
Cc1ccc(/C=N/n2c(C)cc(C)c(C#N)c2=O)cc1	-12.6% (inactive)
O=C(NC1(C(F)(F)F)NC(=O)N(c2ccccc2F)C1=O)c1ccncc1 (centres undefined)	-15.1% (inactive)
Cc1nnc(N)s1	-5.97% (inactive)
CN(C)c1ccc(C(=O)NNC(=O)c2ccc(Cl)cc2)cc1	-8.45% (inactive)
O=C(Nc1nnc(-c2ccc(Cl)cc2)o1)c1ccc(N2C(=O)CCC2=O)cc1	8.01% (inactive)
O=C(CNc1cccc(C(F)(F)F)c1)N/N=C/c1cn(-c2ccccc2)nc1-c1ccccc1	8.35% (inactive)
CC(C)(C)C1CCc2c(sc3nc(SCC(=O)O)nc(N)c23)C1 (centres undefined)	-0.64% (inactive)
CC1CCc2c(sc3nc(SCC(=O)NCc4ccco4)nc(N)c23)C1 (centres undefined)	7.95% (inactive)
NC(=O)CSc1nc(N)c2c3c(sc2n1)CCCCC3	-1.55% (inactive)
CCOC(=O)CSc1nc(N)c2c3c(sc2n1)CCCC3	70.6% (inactive)
Cc1ccccc1NC(=O)CSc1nc(N)c2c3c(sc2n1)CSC(C)(C)C3	53.7% (inactive)
CNC(=O)CSc1nc(N)c2c3c(sc2n1)CCC3	9.76% (inactive)
CCOc1ccccc1C1C(C#N)=C(N)Oc2cc(N)ccc21 (centres undefined)	8.36% (inactive)
C=CCN1C(=O)C(C(C)CC)NC1=S (centres undefined)	-2.92% (inactive)
Cc1ccc(N=C2NC(=O)C(CC(=O)NCc3ccccc3)S2)cc1C (centres undefined)	-1.52% (inactive)
O=C(CCc1c[nH]c2ccccc12)Nc1ccc(S(=O)(=O)Nc2ncccn2)cc1	-2.28% (inactive)
CC1CC1C(=O)OCC(=O)Nc1cccc([N+](=O)[O-])c1 (centres undefined)	-1.97% (inactive)
Cc1ccc(Sc2ccc(CN3CCCC3)cc2[N+](=O)[O-])cc1	9.11% (inactive)
CN1CCN(Cc2ccc(Sc3ccc(Cl)cc3)c([N+](=O)[O-])c2)CC1	18.9% (inactive)
O=C(CN1CCOCC1)NNC(=S)Nc1ccc(Cl)cc1	4.8% (inactive)

Compound	inhibition
Cc1ccc(SCC(=O)NC2CCS(=O)(=O)C2)cc1 (centres undefined)	4.3% (inactive)
CCc1nc(N2CCN(Cc3ccc4c(c3)OCO4)CC2)c2oc3ccccc3c2n1	5.87% (inactive)
c1ccc2c(c1)oc1c(NCc3ccc4c(c3)OCO4)ncnc12	57.7% (inactive)
Cc1nc(Nc2ccc3c(c2)OCO3)c2oc3ccccc3c2n1	-15.2% (inactive)
CCc1nc(Nc2ccc3c(c2)OCCO3)c2oc3ccccc3c2n1	1.04% (inactive)
CC1Cc2ccccc2N1C(=O)c1cnc2ccccn2c1=O (centres undefined)	-5.12% (inactive)
COc1ccc2cc(C(=O)N3CCCCCC3)sc(=O)c2c1OC	-2.1% (inactive)
CCCCCC(=O)N1CC2(CC(c3cccc(NC(=O)CC(c4ccccc4)c4ccccc4)c3)=NO2)C[C@@H]1C(N)=O (some centres undefined)	11.1% (inactive)
Cc1nc(CNS(=O)(=O)c2cccs2)cs1	5.2% (inactive)
Nc1ccc(/C=C/c2ccc3ncccc3c2)cc1	17.8% (inactive)
c1ccc2c(c1)ccc1ncccc12	-7.23% (inactive)
COc1cccc(-c2ccc(C#N)c(=O)[nH]2)c1	-3.44% (inactive)
O=C(Nc1cccc(O)c1)c1cccc(S(=O)(=O)N2CCCC2)c1	-5.4% (inactive)
C/C(=C\C(=O)c1cccnc1)Nc1ccc(O)cc1	-6.05% (inactive)
O=C(Nc1ccccc1O)c1ccccc1O	0.57% (inactive)
CC(=O)Nc1ccccc1O	-3.72% (inactive)
C/C(=C\C(=O)c1ccccc1)Nc1ccc(O)cc1	-1.7% (inactive)
COc1ccc(NC(=S)NC(C)c2ccncc2)cc1OC (centres undefined)	0.92% (inactive)
O=C(O/N=C(\c1ccccc1)c1ccccn1)c1cccc2ccccc12	4.72% (inactive)
CCN(CC(=O)NCc1cccs1)c1ccc(S(=O)(=O)N2CCN(C)CC2)cn1	-7.08% (inactive)
COc1ccc(-c2csc(/C(C#N)=C\c3ccc(O)c([N+](=O)[O-])c3)n2)cc1OC	73.4% (inactive)
COc1ccc(-c2csc(/C(C#N)=C\c3ccc(OC)c([N+](=O)[O-])c3)n2)cc1	5.82% (inactive)
COc1ccc(S(=O)(=O)N2CCCCC2)cc1NC(=O)c1cc(C)on1	-0.76% (inactive)
CNC(=S)Nn1cnc2ccccc21	0.16% (inactive)
COc1ccc(-n2ccnc2)cc1	1.8% (inactive)
c1ccc(-c2ccc(-n3ccnc3)cc2)cc1	1.87% (inactive)

Compound	inhibition
COc1ccc(OC)c(N2C(=O)CC(Cc3ccc(Cl)cc3)C2=O)c1 (centres undefined)	-4.41% (inactive)
Cc1nc2ccccc2c(=O)n1/N=C/C=C/c1ccccc1	-2.49% (inactive)
COc1ccc2c(c1)C1(Nc3ccccc3C(=O)N1c1ccccc1)C(=O)N2 (centres undefined)	-1.38% (inactive)
COc1cc2c(cc1OC)C1(NCC2)C(=O)Nc2ccccc21 (centres undefined)	0.79% (inactive)
COc1ccc(C(=O)C2CCCN(Cc3ccc4nonc4c3)C2)c(OC)c1 (centres undefined)	4.61% (inactive)
CC(C)NC(=O)NC(=O)CSc1ccccc1F	8.25% (inactive)
Nc1[nH]ncc1-c1ccccc1	48.5% (inactive)
COc1ccc(-c2cn[nH]c2N)cc1	3.3% (inactive)
O=C(NCc1cn2ccsc2n1)c1cccs1	2.94% (inactive)
O=C(COC(=O)c1cc(S(=O)(=O)N2CCOCC2)ccc1O)Nc1cc(S(=O)(=O)N2CCCC2)ccc1Cl	-7.64% (inactive)
Cc1cccnc1NC(=O)Nc1ccccc1	-2.38% (inactive)
Cc1nc(NC(=O)c2ccc(F)cc2)sc1C(=O)Nc1ccc2c(c1)CCC2	10.8% (inactive)
Cc1ccc(C(=O)Nc2ccc3c(c2)CCC3)cc1	27.7% (inactive)
O=C1CC2(CCCCCC2)Oc2ccc(Cl)cc21	-6.31% (inactive)
COc1cccc(-c2cc(C(=O)NCCN3CCOCC3)no2)c1	0.49% (inactive)
COc1ccc(NC(=S)NCCCN2CCOCC2)cc1	-0.5% (inactive)
Cc1ccccc1OCc1nc(-c2ccc(NC(=O)c3ccco3)cc2)no1	19.3% (inactive)
CCCc1ccc(OCc2nc(-c3ccc(NC(=O)c4cccs4)cc3)no2)cc1	15.6% (inactive)
Cc1ccc(-n2c(-c3ccncc3)n[nH]c2=S)cc1	-9.92% (inactive)
Cc1cc2oc(C(=O)N(Cc3cccs3)C3CCS(=O)(=O)C3)cc(=O)c2cc1Cl (centres undefined)	0.6% (inactive)
O=C(NCCc1ccccc1)C1CCN(Cc2ccccc2F)CC1	0.69% (inactive)
CCCSc1nnc(Cn2c(=O)sc3ccccc32)n1C	3.51% (inactive)
CCOC(=O)c1c(NC(=O)C2COc3ccccc3O2)sc(C(C)=O)c1C (centres undefined)	-3.37% (inactive)
CC1(C)Cc2c(sc(NC(=O)COc3ccccc3)c2C#N)C(C)(C)N1	-3.34% (inactive)
Cc1ccc(OCC(=O)Nc2sc3c(c2C#N)CC(C)(C)NC3(C)C)cc1	10.1% (inactive)
CCOC(=O)c1c(NC(=O)C2COc3ccccc3O2)sc(C)c1C (centres undefined)	-3.73% (inactive)
